Test [1] can be described thus: Quantitative High-Throughput drug screen in 47 multiple myeloma cell lines against the NCATS MIPE library collection: MMM1_PLB cell viability assay (AID 1918976). Also: nearly all actives have a fitted effect of over 35% in size. Summed up:
(§1)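 Cells were exposed to library compounds for 48 hours, after which ATP was measured by CellTiter-Glo. Signal was taken as median relative luminescence units.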

The nature of test [2]: Quantitative High-Throughput drug screen in 47 multiple myeloma cell lines against the NCATS MIPE library collection: NCIH929_DSMZ cell viability assay (AID 1918978). Also: nearly all actives have a fitted effect of over 35% in size. Summed up:
as §1

Test [3] in a line: Quantitative High-Throughput drug screen in 47 multiple myeloma cell lines against the NCATS MIPE library collection: KMS26_JCRB cell viability assay (AID 1918975). Also: nearly all actives have a fitted effect of over 45% in size. In outline: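 We plated 500 myeloma cells per well, pinned in MIPE 4.0 compounds, and incubated for 48 hours at 37C. ATP was then quantified with CellTiter-Glo, with DMSO and media-only wells defining 100% and 0%.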

A short description of test [4]: Quantitative High-Throughput drug screen in 47 multiple myeloma cell lines against the NCATS MIPE library collection: LP1_DSMZ cell viability assay (AID 1918982). Also: nearly all actives have a fitted effect of over 35% in size. In outline: as §1
Test [5] is described as follows: Quantitative High-Throughput drug screen in 47 multiple myeloma cell lines against the NCATS MIPE library collection: KMS28PE_JCRB cell viability assay (AID 1918983). Also: nearly all actives have a fitted effect of over 35% in size. In outline:
as §1

A short description of test [6]: Quantitative High-Throughput drug screen in 47 multiple myeloma cell lines against the NCATS MIPE library collection: MOLP8_DSMZ cell viability assay (AID 1918977). Also: nearly all actives have a fitted effect of over 45% in size. Summed up: as §1
A short description of test [7]: Quantitative High-Throughput drug screen in 47 multiple myeloma cell lines against the NCATS MIPE library collection: MM1S_ATCC cell viability assay (AID 1918980). Also: nearly all actives have a fitted effect of over 45% in size. As to viability (% of control): series mostly up to about 46 µM. Summed up:
as §1

The nature of test [8]: Quantitative High-Throughput drug screen in 47 multiple myeloma cell lines against the NCATS MIPE library collection: MM1R_ATCC cell viability assay (AID 1918981). Also: nearly all actives have a fitted effect of over 35% in size. In outline:
as §1

Test [9] is described as follows: Quantitative High-Throughput drug screen in 47 multiple myeloma cell lines against the NCATS MIPE library collection: L363_DSMZ cell viability assay (AID 1918984). Also: nearly all actives have a fitted effect of over 40% in size. In outline: as §1
A short description of test [10]: Quantitative High-Throughput drug screen in 47 multiple myeloma cell lines against the NCATS MIPE library collection: OCIMY1_PLB cell viability assay (AID 1918979). Also: nearly all actives have a fitted effect of over 35% in size. As to viability: series mostly up to about 46 µM. In outline:
as §1

The structures appear in SMILES notation. Results filed as inconclusive are left out. A number with no mark means an inactive call. The source made the active and inactive calls. Calls follow the shape of the dose curve; as a rule, active = well fitted curve in the direction sought with a large enough effect; inconclusive = small, poorly fitted or top-dose-only effect, or another doubt; inactive = no such curve, though single readings can be large; an effect the other way counts as inactive or inconclusive.
Potency is read from the fitted curve at half-maximal effect.

For `COc1c(N2C[C@@H]3CCCN[C@H]3C2)c(F)cc2c(=O)c(C(=O)O)cn(C3CC3)c12`, the Potency entry in [1] and in [2] was “inactive” in each case.
`COc1ccc(CC2c3cc(OC)c(OC)cc3CC[N+]2(C)CCC(=O)OCCCCCOC(=O)CC[N+]2(C)CCc3cc(OC)c(OC)cc3C2Cc2ccc(OC)c(OC)c2)cc1OC` (stereo unspecified): in test [3], the viability (% of DMSO) is 102% [at 5.15 µM]. Moreover, the viability (% of control) in test [4] was 101% [at 5.15 µM]. The viability, % of DMSO control in test [5] was 105% [at 5.15 µM].
In the case of `CC(C)c1noc(N2CCC(COc3ccc(-c4ccc(S(C)(=O)=O)cc4)nc3)CC2)n1`, the Potency is 9.35 µM (active) in [1], 0.418 µM (active) in test [6], 13.2 µM (active) in [8] and 16.6 µM (active) in [5]. The Potency entry in test [7] and in test [9] was “inactive” in each case.
As for `CC(C)(C)c1cc(NC(=O)Nc2ccc(-c3cn4c(n3)sc3cc(OCCN5CCOCC5)ccc34)cc2)no1`, in test [3], the Potency is 18.7 µM (active). The Potency result in [2], in test [7] and in test [9] was “inactive” in each case.
In the case of `O=C(O)CO.[NH2-].[NH2-].[Pt+2]`, the Potency entry in test [3], in test [10], in [4] and in [9] was “inactive” in each case.
With `C[C@@H]1CN(CC(=O)Nc2ccc3c(c2)Cc2cccc(-c4cc(=O)cc(N5CCOCC5)o4)c2S3)C[C@H](C)O1`, the Potency in test [3] was 20.9 µM (active); in test [2], 5.9 µM (active); in test [7], 18.7 µM (active); in [5], 9.35 µM (active); in [9], 14800 nM (active).
For `CC(C)(C)OC(=O)Nc1ccc(-c2cc(C(=O)NCCCCCCC(=O)NO)no2)cc1`, the Potency in test [3] was 3.72 µM (active); in test [7], 2.35 µM (active); in [8] it was 1.87 µM (active); in [9], 469 nM (active).
On to `O=C(O)c1ccc2cc(-c3ccc(O)c(C45CC6CC(CC(C6)C4)C5)c3)ccc2c1`, for which the Potency in test [1] is 18.7 µM (active); in [6] it was 1.32 µM (active); in test [10], 16.6 µM (active); in test [7] it was 1.32 µM (active); in [8] it was 0.662 µM (active); in test [4] it was 20.9 µM (active). Further, the figures for the Potency in test [5] and in test [9] were 3.32 µM (active) and 833 nM (active), respectively.
In the case of `Cc1ccc(C(=O)Nc2cccc(C(F)(F)F)c2)cc1-c1ccc2nc(NCCN3CCOCC3)ncc2c1`, the Potency in [1] is 14.8 µM (active); in test [6], 3.32 µM (active); in test [2] it was 5.26 µM (active); in test [10] it was 18.7 µM (active); in test [7], 16.6 µM (active); in [8], 14.8 µM (active). Also, the Potency was 18.7 µM (active) in [4], 14.8 µM (active) in [5] and 1050 nM (active) in test [9].
In the case of `Cc1cn(-c2cc(NC(=O)c3ccc(C)c(Nc4nccc(-c5cccnc5)n4)c3)cc(C(F)(F)F)c2)cn1`, the Potency in test [1] is 11.8 µM (active); in [6], 20.9 µM (active); in test [8], 18.7 µM (active); in [4] it was 23.5 µM (active). For the same compound, the Potency result in [2], in test [7] and in [9] was “inactive” each time.
Turning to `CC(C)(C)NC(=O)[C@H]1CN(Cc2cccnc2)CCN1C[C@@H](O)C[C@@H](Cc1ccccc1)C(=O)N[C@H]1c2ccccc2C[C@H]1O`, the Potency in test [3] is 20.9 µM (active); in [8], 26.4 µM (active).
`CCCn1c(=O)c2[nH]c(-c3cnn(Cc4cccc(C(F)(F)F)c4)c3)nc2n(CC)c1=O`: the Potency in test [1] is 13.2 µM (active); in test [6], 5.9 µM (active); in test [7], 16.6 µM (active); in test [4], 10.5 µM (active). Also, the Potency result in test [10] and in test [5] was “inactive” each time.
`Cn1cncc1[C@@](N)(c1ccc(Cl)cc1)c1ccc2c(c1)c(-c1cccc(Cl)c1)cc(=O)n2C`: the Potency in test [1] is 14.8 µM (active); in test [6], 7.43 µM (active); in test [7] it was 6.62 µM (active); in test [8] it was 23.5 µM (active); in test [5] it was 8.33 µM (active).
Consider `CC=C1NC(=O)[C@H]2CSSCCC=C[C@H](CC(=O)N[C@H](C(C)C)C(=O)N2)OC(=O)[C@H](C(C)C)NC1=O`, for which the Potency in [1] is 0.935 µM (active); in test [6] it was 0.0132 µM (active); in [2], 0.0526 µM (active); in test [7], 0.0332 µM (active); in [8], 0.0166 µM (active); in test [4], 0.0118 µM (active). Moreover, the values for the Potency in [5] and in test [9] were 0.0209 µM (active) and 6.6 nM (active), respectively.
For the compound `COc1ccc(C=Cc2cc(OC)c(OC)c(OC)c2)cc1O`, the Potency result in [1], in test [2], in test [10], in test [4] and in test [9] was “inactive” each time.
`C=CCn1c(=O)c2cnc(Nc3ccc(N4CCN(C)CC4)cc3)nc2n1-c1cccc(C(C)(C)O)n1`: the Potency result in test [1] was “inactive”. Besides, the Potency was 7.43 µM (active) in [2], 0.166 µM (active) in [8], 0.59 µM (active) in test [5] and 83.3 nM (active) in test [9].
Consider `Cc1cc(Nc2cc(CN3CCOCC3)c3nc(C)c(Cc4ccc(Cl)cc4F)n3n2)n[nH]1`, for which the Potency in test [1] is 14.8 µM (active); in [6], 20.9 µM (active); in test [2], 26.4 µM (active); in [7], 20.9 µM (active); in test [8] it was 18.7 µM (active).
With `O=C(NCCCNc1nc(Nc2cccc(NC(=O)N3CCCC3)c2)ncc1I)c1cccs1`, the Potency is 23.5 µM (active) in test [1]; 5.26 µM (active) in [6]; 18.7 µM (active) in [10]; 18.7 µM (active) in test [7]; 20.9 µM (active) in test [8]; 18.7 µM (active) in test [4]. The Potency in [5] is 18.7 µM (active).
Consider `CCCCN1CCC(CNC(=O)c2c3n(c4ccccc24)CCCO3)CC1`, for which the Potency in [1] is 5.26 µM (active); in test [2], 4.69 µM (active); in [7], 3.72 µM (active); in test [5], 23.5 µM (active).
Regarding `CNC(=O)c1ccc(N2C(=S)N(c3cnc(C#N)c(C(F)(F)F)c3)C(=O)C23CCC3)cc1F`, the Potency was 1.48 µM (active) in test [3]; 0.132 µM (active) in [7]; 1.05 µM (active) in [8]; 26.4 µM (active) in [5]; 7430 nM (active) in test [9].
`Cc1coc2c1C(=O)C(=O)c1c-2ccc2c1CCCC2(C)C`: the Potency in test [3] is 2.96 µM (active); in test [10], 16.6 µM (active); in [4], 4.18 µM (active); in test [9], 41.8 nM (active).
With `O=C(NCCS(=O)(=O)c1ccc(C(F)(F)F)cn1)c1ccc(Cl)cc1`, the Potency result in test [1], in test [6], in [2], in [10], in test [7] and in [4] was “inactive” each time. The Potency result in [5] and in [9] was “inactive” each time.
Regarding `NCC(=O)Nc1ccc(-n2nc(C(F)(F)F)cc2-c2ccc3c(ccc4ccccc43)c2)cc1`, the Potency is 23.5 µM (active) in test [1], 16.6 µM (active) in test [2], 23.5 µM (active) in test [4] and 29.6 µM (active) in [5].
Consider `O=C(O)c1ccc2c(c1)nc(Nc1cccc(Cl)c1)c1ccncc12`, for which the Potency is 14.8 µM (active) in [1]; 10.5 µM (active) in test [6]; 3.72 µM (active) in [2]; 6.62 µM (active) in test [7]; 13.2 µM (active) in [5]; 4690 nM (active) in test [9].

Source of the values: PubChem BioAssay (NCATS).
